Laboratory results reported in PubChem BioAssay (NCATS).
Records with an inconclusive call do not appear. Active and inactive are the calls of the source. Unless noted, the call rests on the fitted dose curve; in most records, active means well fitted curve in the direction sought with a large enough effect; inconclusive means small, poorly fitted or top-dose-only effect, or another doubt; inactive means no such curve, though single readings can be large; an effect the other way counts as inactive or inconclusive.

Columns and labels:
[1] = Inducers of the Endoplasmic Reticulum Stress Response (ERSR) in human glioma: Validation (AID 504836)
Summary of the method: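 Stably transfected U87-MG human glioma cells carrying a GRP78-based luminescent sensor were seeded at 1000 cells/well, pin-dosed with compounds and incubated 16 h. Luciferase reagent was then added, and end-point luminescence was read after 10 min at room temperature.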

[2] = qHTS for Inhibitors of the Functional Ribonucleoprotein Complex (vRNP) of Lassa (LASV) Arenavirus: LASV Primary Screen - GLuc reporter signal (AID 1347082; calls by dose curve; tested in HEK293 reporter line; further: series mostly up to about 57 µM; nearly all actives have a fitted effect of over 60% in size)
[3] = qHTS for Inhibitors of the Functional Ribonucleoprotein Complex (vRNP) of Lassa (LASV) Arenavirus: Viability assay - alamar blue signal for LASV Primary Screen (AID 1347083; calls by dose curve; tested in HEK293 reporter line; further: series mostly up to about 57 µM; nearly all actives have a fitted effect of over 80% in size)
[4] = qHTS for Inhibitors of the Functional Ribonucleoprotein Complex (vRNP) of Lymphocytic Choriomeningitis Arenaviruses (LCMV): Viability assay - alamar blue signal for LCMV Primary Screen (AID 1347085; calls by dose curve; tested in HEK293 reporter line; further: series mostly up to about 57 µM; nearly all actives have a fitted effect of over 80% in size)
[5] = target: Nucleoprotein (Lymphocytic choriomeningitis virus (strain Armstrong)) (UniProt P09992); test: qHTS for Inhibitors of the Functional Ribonucleoprotein Complex (vRNP) of Lymphocytic Choriomeningitis Arenaviruses (LCMV): LCMV Primary Screen - GLuc reporter signal (AID 1347086; calls by dose curve; further: series mostly up to about 57 µM; nearly all actives have a fitted effect of over 70% in size)
[6] = target: Alpha-galactosidase (Coffea arabica) (UniProt Q42656); test: Counterscreen for Glucocerebrosidase Inhibitors: qHTS Assay for Coffee Bean alpha-Galactosidase at pH 4.5 (AID 957); further: series mostly up to about 77 µM
Summary of the method: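 Fluorogenic read-out: 4-methylumbelliferone at Ex 365/Em 440 nm after NaOH/glycine stop (pH 10). Enzyme 2 nM, 4-MU-alpha-galactoside 80 uM, citrate buffer pH 4.5, 20 min RT; normalized to no-enzyme and enzyme controls.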

[7] = target: Alpha-galactosidase (Coffea arabica) (UniProt Q42656); test: Counterscreen for Glucocerebrosidase Inhibitors: qHTS Assay for Coffee Bean alpha-Galactosidase at pH 5.9 (AID 998)
Summary of the method: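 In 50 mM citric acid pH 5.9 with 0.005% Tween-20, coffee bean enzyme hydrolyses 80 uM 4-MU alpha-D-galactopyranoside over 20 min at RT. Activity is normalized to controls; AC50 comes from Hill-modelled concentration-response data.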

[8] = target: Ubiquitin carboxyl-terminal hydrolase 1 (Homo sapiens) (UniProt O94782); test: Inhibitors of USP1/UAF1: Pilot qHTS (AID 504865);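 further: rhodamine fluorescence freed from ubiquitin-rhodamine substrate followed over time; top concentration of the series differs between compounds; nearly all actives have a fitted effect of over 35% in size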
Summary of the method: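 1nM USP1/UAF1 + cpd, 15 min RT; start w/ Ub-Rho 150nM final; kinetic FL 480/540 nm, 6 reads q60 s. Buffer 50mM HEPES pH 7.8, 0.5mM EDTA, 1mM TCEP, 0.01% Tween-20, 0.1 mg/ml BSA.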

[9] = target: Arylsulfatase A (Homo sapiens) (UniProt P15289); test: qHTS screen for enhancers of Arylsulfatase A (ASA1): LOPAC Validation Assay (AID 720538)
Summary of the method: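 Read-out: fluorescence at Ex=525/Em=598 nm after 1N NaOH final stop. Patient fibroblasts carrying ASA-I179S had 48h compound exposure, then 14h room-temperature pNCS hydrolysis (0.5mM final) in lysis buffer. Signal increase = enhanced activity.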

[10] = target: Cytochrome P450 3A4 (Homo sapiens) (UniProt P08684); test: qHTS Assay for Inhibitors and Substrates of Cytochrome P450 3A4 (AID 884); further: series mostly up to about 57 µM; nearly all actives have a fitted effect of over 50% in size
Summary of the method: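 Luminescent readout of luciferin produced by CYP3A4 (20 nM) dealkylation of Luciferin-PPXE, 25 uM (its KM). NADPH-driven reaction ran 60 min at RT after 10 min compound preincubation; data scaled to 57 uM ketoconazole as 100% inhibition.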

[11] = target: DNA dC->dU-editing enzyme APOBEC-3G (Homo sapiens) (UniProt Q9HC16); test: qHTS for inhibitors of Vif-A3G interactions: Validation (AID 588379)
Summary of the method: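 Yellow fluorescence (Ex 488, Em 500-530) of Vif-coexpressing HeLa A3G-eYFP cells, scanned by Acumen cytometer, reports blocked A3G degradation. Cells plated at 700/well overnight at 37 deg C before compound addition, then a further overnight compound incubation at 37 deg C.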

Measured: Potency

Chain of Ubiquitin carboxyl-terminal hydrolase 1 (Homo sapiens) (O94782 whole entry, looked up): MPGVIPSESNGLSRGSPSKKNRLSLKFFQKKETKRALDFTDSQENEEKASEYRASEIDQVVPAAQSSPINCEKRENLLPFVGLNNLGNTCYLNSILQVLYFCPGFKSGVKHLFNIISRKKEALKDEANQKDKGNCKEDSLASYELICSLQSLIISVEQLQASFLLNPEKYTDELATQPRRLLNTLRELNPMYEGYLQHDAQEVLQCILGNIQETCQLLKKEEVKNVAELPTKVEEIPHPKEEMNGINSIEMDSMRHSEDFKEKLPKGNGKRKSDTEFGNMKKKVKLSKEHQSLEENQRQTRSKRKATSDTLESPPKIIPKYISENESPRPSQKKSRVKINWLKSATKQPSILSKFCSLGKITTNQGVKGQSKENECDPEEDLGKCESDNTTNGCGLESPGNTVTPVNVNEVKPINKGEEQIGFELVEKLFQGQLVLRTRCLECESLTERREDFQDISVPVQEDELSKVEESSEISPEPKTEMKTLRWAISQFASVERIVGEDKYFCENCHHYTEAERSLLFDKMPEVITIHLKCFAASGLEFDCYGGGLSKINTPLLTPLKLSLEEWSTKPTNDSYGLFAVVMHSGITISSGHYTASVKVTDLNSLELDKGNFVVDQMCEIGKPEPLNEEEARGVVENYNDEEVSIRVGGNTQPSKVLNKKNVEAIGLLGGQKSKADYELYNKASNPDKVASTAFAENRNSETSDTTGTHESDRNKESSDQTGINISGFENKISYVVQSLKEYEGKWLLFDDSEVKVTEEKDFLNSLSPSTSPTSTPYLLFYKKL
Chain of Nucleoprotein (Lymphocytic choriomeningitis virus (strain Armstrong)) (P09992 whole entry, looked up): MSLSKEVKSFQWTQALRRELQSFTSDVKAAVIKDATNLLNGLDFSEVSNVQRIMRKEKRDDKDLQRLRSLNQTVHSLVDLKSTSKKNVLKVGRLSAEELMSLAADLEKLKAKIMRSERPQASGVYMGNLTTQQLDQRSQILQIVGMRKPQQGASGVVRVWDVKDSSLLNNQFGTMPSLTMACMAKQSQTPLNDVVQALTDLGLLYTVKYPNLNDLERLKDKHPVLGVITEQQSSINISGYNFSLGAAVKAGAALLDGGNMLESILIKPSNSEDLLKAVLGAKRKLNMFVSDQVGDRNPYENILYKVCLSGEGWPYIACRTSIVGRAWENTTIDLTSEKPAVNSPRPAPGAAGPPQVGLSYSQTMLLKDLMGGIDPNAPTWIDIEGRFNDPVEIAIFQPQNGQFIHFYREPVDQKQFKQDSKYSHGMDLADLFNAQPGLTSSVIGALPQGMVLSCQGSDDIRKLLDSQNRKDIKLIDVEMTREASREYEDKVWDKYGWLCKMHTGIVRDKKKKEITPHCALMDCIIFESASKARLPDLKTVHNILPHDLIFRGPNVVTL
Chain of Arylsulfatase A (Homo sapiens) (P15289 whole entry, looked up): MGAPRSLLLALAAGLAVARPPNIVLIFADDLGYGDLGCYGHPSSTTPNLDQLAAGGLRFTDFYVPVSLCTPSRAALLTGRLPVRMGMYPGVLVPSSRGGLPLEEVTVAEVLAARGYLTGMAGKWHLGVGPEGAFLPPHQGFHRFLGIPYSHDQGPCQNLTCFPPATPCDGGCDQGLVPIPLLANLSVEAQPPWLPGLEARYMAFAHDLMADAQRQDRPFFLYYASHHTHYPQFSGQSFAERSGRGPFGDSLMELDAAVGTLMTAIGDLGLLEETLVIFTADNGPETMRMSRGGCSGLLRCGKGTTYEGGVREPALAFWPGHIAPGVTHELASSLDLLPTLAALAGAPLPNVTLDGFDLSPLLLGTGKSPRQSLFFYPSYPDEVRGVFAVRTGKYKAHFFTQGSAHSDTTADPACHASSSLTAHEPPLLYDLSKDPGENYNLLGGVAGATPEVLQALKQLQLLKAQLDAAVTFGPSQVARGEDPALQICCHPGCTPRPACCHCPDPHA
Chain of Alpha-galactosidase (Coffea arabica) (Q42656 whole entry, looked up): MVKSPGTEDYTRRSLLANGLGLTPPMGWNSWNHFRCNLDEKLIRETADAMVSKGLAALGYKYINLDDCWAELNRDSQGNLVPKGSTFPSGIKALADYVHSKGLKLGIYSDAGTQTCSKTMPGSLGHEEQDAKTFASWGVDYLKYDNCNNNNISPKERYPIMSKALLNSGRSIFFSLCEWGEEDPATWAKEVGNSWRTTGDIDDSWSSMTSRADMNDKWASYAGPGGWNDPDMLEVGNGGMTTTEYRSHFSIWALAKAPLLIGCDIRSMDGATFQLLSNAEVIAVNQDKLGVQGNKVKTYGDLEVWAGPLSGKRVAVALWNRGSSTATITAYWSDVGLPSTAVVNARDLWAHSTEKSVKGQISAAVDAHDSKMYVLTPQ
Chain of Cytochrome P450 3A4 (Homo sapiens) (P08684 whole entry, looked up): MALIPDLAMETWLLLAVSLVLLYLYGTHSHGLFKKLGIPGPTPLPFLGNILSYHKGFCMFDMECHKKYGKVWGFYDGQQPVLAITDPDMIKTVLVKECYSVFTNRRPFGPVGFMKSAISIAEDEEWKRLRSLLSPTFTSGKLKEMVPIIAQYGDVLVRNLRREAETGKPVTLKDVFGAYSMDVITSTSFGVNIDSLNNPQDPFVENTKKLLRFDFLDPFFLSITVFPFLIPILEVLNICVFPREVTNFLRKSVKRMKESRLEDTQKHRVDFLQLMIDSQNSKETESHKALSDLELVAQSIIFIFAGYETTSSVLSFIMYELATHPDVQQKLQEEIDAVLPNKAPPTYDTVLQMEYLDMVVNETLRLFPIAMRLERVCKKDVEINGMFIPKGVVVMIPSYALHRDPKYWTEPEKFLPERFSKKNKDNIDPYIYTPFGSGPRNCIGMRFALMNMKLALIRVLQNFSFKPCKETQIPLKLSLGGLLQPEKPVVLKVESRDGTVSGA
Chain of DNA dC->dU-editing enzyme APOBEC-3G (Homo sapiens) (Q9HC16 whole entry, looked up): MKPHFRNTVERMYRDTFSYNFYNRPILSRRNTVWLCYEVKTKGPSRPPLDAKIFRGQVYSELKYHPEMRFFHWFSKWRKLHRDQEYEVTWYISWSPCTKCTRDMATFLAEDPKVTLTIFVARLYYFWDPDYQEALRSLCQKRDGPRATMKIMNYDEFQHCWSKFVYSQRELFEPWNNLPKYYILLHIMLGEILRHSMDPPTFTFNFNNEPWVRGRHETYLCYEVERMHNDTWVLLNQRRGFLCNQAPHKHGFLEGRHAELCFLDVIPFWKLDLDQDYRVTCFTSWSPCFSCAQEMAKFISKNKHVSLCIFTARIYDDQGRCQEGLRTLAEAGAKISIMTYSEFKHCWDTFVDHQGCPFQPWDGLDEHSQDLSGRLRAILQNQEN

CCN(CC)CCNC(=O)c1ccc(NS(C)(=O)=O)cc1
inactive: [1] | [2] | [3] | [4] | [5]

C[C@H](Cc1ccccc1)Nc1ncnc2c1ncn2[C@@H]1O[C@H](CO)[C@@H](O)[C@H]1O
inactive: [1] | [2] | [3] | [4] | [5]

C=CC(C)=C[C@@]1(C)SC(=O)C(C)=C1O
inactive: [1] | [2] | [3] | [4] | [5]

N[C@@H](Cn1ccc(=O)c(O)c1)C(=O)O
inactive: [1] | [2] | [3] | [4] | [5]

CO/S(=N\S(=O)(=O)c1ccc(Cl)cc1)c1ccc([N+](=O)[O-])cc1 (centres undefined)
inactive: [1] | [2] | [3] | [4] | [5]

NC(=S)NCCC[C@H](N)C(=O)O
inactive: [1] | [2] | [3] | [4] | [5]

Nc1ncnc2c1ncn2[C@@H]1O[C@H](COP(=O)(O)OP(=O)(O)OP(=O)(O)OP(=O)(O)OC[C@@H]2O[C@H](n3cnc4c(N)ncnc43)[C@@H](O)[C@H]2O)[C@@H](O)[C@H]1O
inactive: [1] | [2] | [3] | [4] | [5]

N[C@H](C(=O)O)c1cc(O)cc(O)c1
inactive: [6] | [7] | [1] | [2] | [3] | [4] | [5]

c1ccc(C(NCc2cccnc2)(c2ccccc2)c2ccccc2)cc1
inactive: [1] | [2] | [3] | [4] | [5]

O=C1/C(=C/c2ccsc2)CC/C1=C\c1cccs1
inactive: [1] | [2] | [3] | [4] | [5]

CC[C@@H]1Cc2cc(O)ccc2C2=C1c1ccc(O)cc1C[C@H]2CC
inactive: [6] | [1] | [2] | [3] | [4] | [5]

Nc1nc2c(cnn2CCc2ccccc2)c2nc(-c3ccco3)nn12
inactive: [1] | [2] | [3] | [4] | [5]

CCCn1c(=O)c2[nH]c(-c3ccc(OCC(=O)NCCN)cc3)nc2n(CCC)c1=O
inactive: [6] | [7] | [1] | [2] | [3] | [4] | [5]

NCC1OC(O[C@H]2[C@H](O)[C@@H](OC3C(O)C(N)CC(N)C3OC3OC(CO)C(O)C(O)C3N)O[C@@H]2CO)C(N)C(O)C1O (some centres undefined)
inactive: [1] | [8] | [9] | [2] | [3] | [4] | [5]

CN1C2CC(OC(=O)[C@H](CO)c3ccccc3)CC1C1OC12 (some centres undefined)
inactive: [1] | [8] | [2] | [3] | [4] | [5]

Nc1ncnc2c1ncn2C1CCCC1
inactive: [6] | [7] | [1] | [2] | [3] | [4] | [5]

CC(O)C(O)[C@H]1CNc2nc(N)[nH]c(=O)c2N1 (some centres undefined)
inactive: [1] | [2] | [3] | [4] | [5]

COc1ccc2c(c1)CCC1C2CC[C@@]2(C)C1CC[C@@H]2NCCCCCCN1C(=O)CCC1=O (some centres undefined)
inactive: [1] | [2] | [3] | [4] | [5]

C[C@H]1CC2C3CCC4=CC(=O)C=C[C@]4(C)[C@@]3(Cl)[C@@H](O)C[C@]2(C)[C@@]1(O)C(=O)CO (some centres undefined)
inactive: [1] | [2] | [3] | [4] | [5]

OC[C@H]1O[C@H](n2cnc3c(N[C@H]4CCC[C@@H]4O)ncnc32)[C@H](O)[C@@H]1O
inactive: [1] | [2] | [3] | [4] | [5]

CC(=O)O[C@H]1C[C@@H]2CC[C@@H]3[C@H](CC[C@@]4(C)[C@H]3C[C@H]([N+]3(C)CCCCC3)[C@@H]4OC(C)=O)[C@@]2(C)C[C@@H]1[N+]1(C)CCCCC1
inactive: [1] | [8] | [9] | [2] | [3] | [4] | [5]

CCCn1c(=O)c(C)cn2nc(N)nc12
inactive: [1] | [2] | [3] | [4] | [5]

N[C@@H](CCC(=O)N[C@H](CSN=O)C(=O)NCC(=O)O)C(=O)O
inactive: [1] | [2] | [3] | [4] | [5]

CCCCCCC(=O)OC1CC(C)(C)NC(C)(C)C1
inactive: [1] | [9] | [2] | [3] | [4] | [5]

CC1CC2C3CCC4=CC(=O)C=C[C@]4(C)[C@@]3(F)[C@@H](O)C[C@]2(C)[C@@]1(O)C(=O)CO (some centres undefined)
inactive: [1] | [2] | [3] | [4] | [5]

CN=c1nc(-c2ccccc2)n(-c2ccccc2)s1
inactive: [6] | [7] | [1] | [2] | [3] | [4] | [5]

NC[C@H]1O[C@@H](n2cnc3c(N)ncnc32)[C@H](O)[C@@H]1O
inactive: [1] | [2] | [3] | [4] | [5]

NC(N)=[N+]1CCc2ccccc2C1
inactive: [6] | [7] | [1] | [2] | [3] | [4] | [5]

OC[C@H]1O[C@@H](n2cnc3c(Nc4ccccc4)ncnc32)[C@H](O)[C@@H]1O
inactive: [1] | [2] | [3] | [4] | [5]

CN[C@@H](Cc1c[nH]c2ccccc12)C(=O)O
inactive: [10] | [8] | [11] | [2] | [3] | [4] | [5]
